ALDH1A1 block: ALDH1A1 (human) enzyme inhibition. P00352. Purified ALDH1A1, NADH fluorescence, propionaldehyde substrate. Potency, µM (doses to about 75.3 µM), for inactives: at the highest dose activity, negative = inhibition, hits mostly inhibitors. 220,000 compounds, 7.3% hits;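 note: plate controls were no enzyme wells and a reference inhibitor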
HTT ATP protect: protects HTT-Q103 PC12 cells, measured by ATP; PC12 HTT-Q103 induced, cytoprotection, ATP luminescence, 40 h; Potency, µM (top dose mostly 56.4 µM), for the others: cytoprotection (ATP increase), usual class: activators; 230,000 compounds, 0.14% hits; AID 1471; active = well fitted curve in the direction sought with a large enough effect; inconclusive = small, poorly fitted or top-dose-only effect, or another doubt; inactive = no such curve, though single readings can be large; an effect the other way counts as inactive or inconclusive; note: % of control where 0% means no effect; nearly all actives have a fitted effect of over 45% in size
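Stable PC12 Q103-GFP cells in serum-supplemented, phenol red-free DMEM; induction by tebufenozide at 100 nM final; compound dose series; cell viability quantified luminescently from ATP.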
HttQ103 aggreg: reduces HttQ103-GFP aggregates in PC12 cells; PC12 HttQ103-GFP aggregates, Acumen cytometry, 40 h; Potency, µM (doses to about 46.1 µM), for inactives: top-dose activity change, negative = inhibition, usual class: inhibitors; 220,000 compounds, 1.1% hits; AID 1688; active = well fitted curve in the direction sought with a large enough effect; inconclusive = small, poorly fitted or top-dose-only effect, or another doubt; inactive = no such curve, though single readings can be large; an effect the other way counts as inactive or inconclusive; note: % is set by controls: 0 for no effect and ±100 for the full control effect; nearly all actives have a fitted effect of over 60% in size
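Quantitative HTS on tebufenozide-induced (100 nM) PC12 cells stably expressing polyQ103 Huntingtin exon 1–GFP. Reduction of bright GFP aggregates, detected by laser scanning cytometry after lysis, identified actives across the titration.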
JMJD2E inh: inhibitors of human JMJD2E histone demethylase; B2RXH2; JMJD2E catalytic domain, FDH-coupled NADH fluorescence (FDH is formaldehyde dehydrogenase); 230,000 compounds, 1.6% hits; Potency, µM (highest dose often 57.1 µM), for the others: at the highest dose activity change, negative = inhibition, actives largely listed as inhibitors; AID 2147;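 note: 0% = wells with enzyme and -100% = buffer wells without enzyme; nearly all actives have a fitted effect of over 50% in size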
Target sequence (B2RXH2 1-337 limits assumed): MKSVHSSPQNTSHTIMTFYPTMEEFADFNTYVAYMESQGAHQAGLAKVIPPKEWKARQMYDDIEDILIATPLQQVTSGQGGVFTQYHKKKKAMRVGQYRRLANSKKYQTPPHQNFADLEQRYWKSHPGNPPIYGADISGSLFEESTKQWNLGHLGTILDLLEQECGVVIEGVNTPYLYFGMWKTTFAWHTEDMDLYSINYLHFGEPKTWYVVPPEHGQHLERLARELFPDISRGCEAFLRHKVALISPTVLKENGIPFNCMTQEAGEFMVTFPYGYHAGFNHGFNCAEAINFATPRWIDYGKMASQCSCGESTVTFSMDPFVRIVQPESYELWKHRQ
Lamin A splicing: LMNA splicing modulation; 200,000 compounds, 0.01% hits; Potency, µM (series often up to 46.1 µM), for inactives: at the highest dose ratio change, negative = inhibition, actives largely listed as inhibitors; HeLa LMNA splicing GFP/RFP minigene ratio, 48 h; active = well fitted inhibition curve with a large enough effect in the signal ratio, with a control signal flat, not every such curve was filed as active; inconclusive = small, poorly fitted or top-dose-only effect, or effect the other way, or a change in a side signal; the % refers to the signal ratio; note: % is set by controls: 0 for no effect and ±100 for the full control effect
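S3 HeLa cells stably expressing lamin A-EGFP splicing minigene plus DsRed2, 600 cells/well, 48 h compound exposure at 37C. Laser-scanning cytometry; analysed as GFP (500-530 nm)/RFP (575-640 nm) total intensity ratio; 0.5% DMSO vehicle.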
HPGD inh: HPGD (human) dehydrogenase inhibition | 150,000 compounds, 4.3% hits | P15428 | AID 894 | Potency, µM, without a hit: at the top dose activity change, negative = inhibition, usual class: inhibitors | purified HPGD, NADH fluorescence kinetic, PGE2 substrate; note: % is set by controls: 0 for no effect and ±100 for the full control effect
Target sequence (P15428 whole entry, looked up): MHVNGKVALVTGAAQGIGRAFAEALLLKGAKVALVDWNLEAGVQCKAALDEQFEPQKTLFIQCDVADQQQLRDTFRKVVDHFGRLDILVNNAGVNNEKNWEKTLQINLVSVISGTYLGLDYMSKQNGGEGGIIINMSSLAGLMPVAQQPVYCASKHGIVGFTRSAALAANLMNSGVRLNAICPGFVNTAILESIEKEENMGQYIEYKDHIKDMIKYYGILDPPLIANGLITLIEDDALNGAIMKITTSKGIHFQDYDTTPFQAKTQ
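20 nM HPGD preincubated 15 min at room temperature with compound in 50 mM Tris-HCl pH 8, 0.01% Tween 20. Started with 1 mM NAD+ and 30 uM prostaglandin E2; NADH fluorescence (360/450 nm) read 5 times over 30-s intervals, last minus first.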
* marks the source's active call; other numbers are inactive results; ? = inconclusive; . = no result given; [ ] = another dose, or the depositor's remark. The list is not random: actives were taken first. Their share in the collection is about 9.2%. Unless noted, calls come from the whole dose curve; as a rule, active = well fitted inhibition curve with a large enough effect (not every such curve was filed as active); inconclusive = small, poorly fitted or top-dose-only effect, or another doubt; inactive = no such curve, though single readings can be large or run the other way. Potency is the fitted concentration of half-maximal effect.

SMILES	ALDH1A1 block	HTT ATP protect	HttQ103 aggreg	JMJD2E inh	Lamin A splicing	HPGD inh
COc1ccc(S(=O)(=O)NC(CC(=O)NCc2ccco2)c2ccco2)cc1 (stereo not drawn)	?	-31.8%	-2.3%	3.8%	8.6%	-10.1%
COc1ccc(CCNC(=O)CN2CCC(C)CC2)cc1OC	11.2µM*	8.0%	-2.3%	2.3%	10.5%	-14.5%
COc1ccc(CC(=O)NC(C)c2nnc(SCC(=O)Nc3cc(C)ccc3OC)n2C)cc1 (stereo not drawn)	-1.5%	-32.5%	2.7%[9.22 µM]	7.8%	.	.
O=C(Cn1nnc(-c2ccccc2F)n1)Nc1ccc(C(=O)N2CCOCC2)cc1	-1.0%	4.5%[10 µM]	21.7%	-6.6%	4.3%	39.8µM*
CC(=O)Nc1ccccc1NS(=O)(=O)c1ccc(Cl)cc1	8.9%	5.5%	-26.8%	3.1%	-11.9%	2.8%
c1ccc2c(c1)OCC(c1nnc3n1-c1ccccc1SC3)O2 (stereo not drawn)	?	-0.5%	-0.6%	1.4%	14.9%	12.6µM*
COC(=O)N1C(C)=Cc2ccccc2C1C/C(C)=C/C(C)=O (stereo not drawn)	10.1%	-6.8%	.	-4.8%	-11.9%[9.22 µM]	-7.7%
COC(=O)CCNC(=O)N1CCN(c2nnc(C)c3c(C)n(-c4ccc(Cl)cc4)nc23)CC1	.	.	.	.	-1.4%[46 µM]	.
O=S(=O)(NCCCc1ccccc1)c1ccccc1	?	5.5%	-16.8%	-3.2%	2.9%	-10.1%
CCCCC[C@H](O)/C=C/[C@@H]1[C@@H](C/C=C\CCCC(=O)OC)[C@@H](O)C[C@H]1O	?	.	16.8%	3.98µM*	-11.1%	-10.2%
CC(=O)c1cc(-c2ccccc2)n(CCC(=O)NCCc2ccccc2)c1C	.	.	.	.	0.4%[46 µM]	.
COc1ccc(O[C@H]2C=C[C@@H](c3ccccc3)O[C@H]2COC(=O)CC/C(C)=N\OC[C@@H](C)[C@H](OCc2ccccc2)C(C)C)cc1	1.3%[13.5 µM]	?	.	.	.	.
CCCCNC(=O)/C=C/c1ccc(OC)c(Br)c1	-0.8%	6.2%[10 µM]	6.8%	1.9%	-4.2%	25.1µM*
CN1CCN(C(=O)c2cc(-c3cccc(Cl)c3)on2)CC1	4.47µM*	7.0%	-30.2%	-4.2%	3.0%	.
CS(=O)(=O)N1CCC[C@@]2(CCN(C(c3ccccc3)c3ccccc3)C2)C1	-11.6%	19.5%	.	.	.	-3.9%
CCn1c(=O)cc(SCC(=O)N2CCC(C)CC2)c2ccccc21	20µM*	-11.5%	5.3%	?	-23.6%	5.01µM*
Cc1cnc(CNc2nc(-c3ccoc3)nc3ccccc23)cn1	?	-40.2%	.	.	-17.4%	.
O=C(COc1ccc(Br)cc1)OCc1nnc(-c2ccccc2)o1	-11.4%	2.6%[10 µM]	-12.1%	-0.7%	2.2%	28.2µM*
CC(C)c1ccc(N2C(=O)N(Cc3cccc([N+](=O)[O-])c3)c3ccccc3S2(=O)=O)cc1	.	.	.	.	2.2%[46 µM]	.
CN(C)c1ccc(NC(=O)c2cccc(N3C(=O)CCC3=O)c2)cc1	18.9µM*	-38.9%	14.6%	-29.4%	?	-12.5%
Cc1ccc(C)c(N(C)C(=O)C2CCN(c3ncnc4c3nc3n4CCCCC3)CC2)c1	.	.	.	.	3.5%[46 µM]	.
Cc1ccccc1COc1ccc(/C(O)=C2/C(=O)C(=O)N(CCCn3ccnc3)C2c2ccco2)cc1 (stereo not drawn)	11.2µM*	-19.8%	-10.1%	?	5.8%	-26.5%
O=C(COc1ccc([N+](=O)[O-])cc1)N(Cc1ccccc1)Cc1ccccc1	14.1µM*	-15.0%[10 µM]	-29.0%	1.9%	?	-2.9%
Cc1ccc(O)c(C(=O)c2cnc3c(c2)CN(C)C(=O)N3)c1	25.1µM*	-3.3%	?	-23.3%	-13.9%	28.2µM*
COc1ccc(C)cc1NC(=O)c1cc(S(=O)(=O)N2CCC(C)CC2)ccc1F	.	.	.	.	-4.5%[46 µM]	.
SMILES	ALDH1A1 block	HTT ATP protect	HttQ103 aggreg	JMJD2E inh	Lamin A splicing	HPGD inh
COc1cc2c(cc1NC(=O)CSc1nnc(Cc3cccs3)n1Cc1ccco1)oc1ccccc12	5.01µM*	-53.7%	-10.9%	-18.3%	-3.0%	-29.7%
Cc1ccc(C)c(NC(=O)C(c2ccccc2)N2CCOCC2)c1 (stereo not drawn)	15.8µM*	11.2%	-4.2%	0.7%	.	.
O=C(Cc1c[nH]c2ccccc12)N/N=C/c1ccccc1O	?	25.8%[10 µM]	-16.9%[9.22 µM]	25.1µM*	.	.
CC(/C=C1\N=C(SCc2ccccc2)SC1=O)=C\c1ccccc1	22.4µM*	.	25.3%	-24.9%	1.2%	-19.0%
CC1CCc2sc(C(=O)N/N=C/c3ccc([N+](=O)[O-])cc3)cc2C1 (stereo not drawn)	2.9%	29.7%[10 µM]	-4.2%	4.0%	-9.3%	-11.3%
CCCCCCCCCCS(=O)(=O)N/N=C/c1ccc(O)cc1	12.6µM*	16.5%[10 µM]	15.4%	-3.3%	?	-25.2%
O=C(CSc1cccc[n+]1[O-])Nc1cc2c(cc1Cl)C(=O)c1ccccc1C2=O	8.91µM*	16.2%[10 µM]	3.8%	-1.4%	-0.3%	-19.1%
COc1cccc(CNC(=O)CN2C(=O)CC(c3ccccc3)=Nc3ccccc32)c1	35.5µM*	5.0%[10 µM]	-10.5%[9.22 µM]	15.2%	.	.
CCCc1nc2ccccc2c(=O)n1/N=C/c1ccc(O)cc1O	?	-27.5%[0.074 µM]	-9.3%[9.22 µM]	31.6µM*	?	-10.9%
N#Cc1cc2ccccc2nc1SCc1ccccn1	-6.8%	-66.9%[10 µM]	-18.8%	-13.0%	4.0%	25.1µM*
Cc1nc2scc(-c3ccccc3)c2c(=O)n1N=C1C=CC(=O)C=C1	?	36.4%[10 µM]	17.5%[9.22 µM]	-2.2%	8.0%[46 µM]	.
CN1CCc2nc3sc(C(=O)NCc4ccccc4)c(N)c3cc2C1	25.1µM*	-63.1%	4.6%[9.22 µM]	?	?	.
COc1ccc(-n2c(Cc3cccn3C)nnc2SCC(=O)Nc2ccccc2C)cc1	?	-8.1%	6.0%	-1.7%	1.3%	-6.9%
Cc1cccc(-c2noc(-c3ccc(Cl)cc3[N+](=O)[O-])n2)c1	-0.6%	2.9%[10 µM]	-10.1%	5.0%	?	14.1µM*
C[C@H]1COC(=O)[C@H](Cc2ccccc2)NC(=O)[C@@H](C)COC(=O)[C@H](Cc2ccccc2)NC1=O	3.7%[13.5 µM]	?	.	.	.	.
Cc1nn(-c2ccccc2)c(C)c1/C=N/n1c(-c2ccncc2)n[nH]c1=S	22.4µM*	-50.0%[10 µM]	-17.3%	-15.9%	?	.
CCOC(=O)CN1C(=O)C(Sc2n[nH]c(-c3ccc(O)cc3)n2)CCc2ccccc21 (stereo not drawn)	-7.9%	-6.7%	-12.7%	-4.2%	-24.0%	-10.2%
O=C(N/N=C/c1cc(Br)cc(Br)c1O)c1ccncc1	4.0%	-7.5%[10 µM]	?	?	?	.
COC(=O)c1[nH]nc2c1C(=O)N(Cc1ccccc1)C2=O	?	5.9%	0.9%	-3.1%	?	10µM*
O=C(N/N=C/c1[nH]c2ccccc2c1Cl)c1cccc(Br)c1	?	-4.6%[10 µM]	-13.1%[9.22 µM]	?	.	.
N#C/C(=C\c1ccc(F)cc1F)S(=O)(=O)c1ccccn1	-8.8%	20.7%[10 µM]	0.3%[9.22 µM]	4.3%	?	.

Assay outcomes deposited in PubChem by National Center for Advancing Translational Sciences (NCATS).
